Shown is part of a subset that was picked to be rich in hits.
GFP derepression: epigenetic GFP locus derepression in mouse cells | mouse C127i GFP locus derepression, cytometry, 30 h | Potency, µM (titrated, usually from 46.1 µM) | 68,000 tested, 0.09% active | AID 597
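Murine C127i mammary cells carrying a silenced, stably integrated CMV-driven GFP reporter were treated with compound for 30 hours at 37 C. After PBS washes, GFP-positive cells were counted by laser-scanning microplate cytometry.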
IkB sig inh: inhibitors of IkB signaling in ABC-DLBCL cells; Potency, µM (highest dose often 57.1 µM); AID 445; ABC-DLBCL IkBa-CBG/CBR dual luciferase ratio, 4 h; response scale: scaled: untreated 0%, proteasome inhibitor 100%; 110,000 tested, 0.04% active; active = well fitted curve in the direction sought with a large enough effect in the signal ratio, not every such curve was filed as active; inconclusive = small, poorly fitted or top-dose-only effect, or a change in a side signal; the % refers to the signal ratio;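 also: the direction sought is a rising ratio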
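In this assay, an IκBα–CBG68 fusion accumulates when IKK-driven degradation is blocked; native CBR normalizes for cell number. OCI-Ly3 cells were treated 4 h with compound and doxycycline, then green and red light read after Chroma-Glo addition.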
Imprint erasure: genomic imprint erasure induction; mouse ES Peg3-LacZ reporter, beta-gal luminescence, 40 h; Potency, µM (doses to about 60.7 µM), actives largely listed as activators; 110,000 tested, 0.02% active
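Each well holds 300 Peg3LacZ-Neo (maternal) female ES cells incubated 40 h at 37C, 5% CO2. LacZ is measured by BetaGlo luminescence, with AC50 and maximum efficacy derived from dose-response curves.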
HBB splicing: hemoglobin beta splicing modulation; Potency, µM (doses to about 46.1 µM), most hits filed as activators; HBB splicing reporter cell assay, activation; EGFP reporter with mutant IVS2-654 intron; response scale: normalised to 500 nM splice-correcting PNA; 65,000 tested, 0.06% active
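HeLa cells stably expressing EGFP interrupted by mutant beta-globin intron 2 (IVS2-654), 500/well in 2% FCS. Treated with compound for 2 days at 37C. Splicing correction scored as total well GFP intensity (488 nm excitation, 500-520 nm emission); 500 nM antisense PNA served as control.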
CRE Fsk mod: CRE-bla signaling modulation under forskolin stimulation; 71,000 tested, 2.5% active; Potency, µM (titrated, usually from 38.2 µM), usual class: activators; CHO CRE-bla reporter (cAMP response element driving beta-lactamase), forskolin EC10, beta-lactamase ratio; AID 662; active = well fitted activation curve with a large enough effect in the signal ratio, with a control signal flat, not every such curve was filed as active; inconclusive = small, poorly fitted or top-dose-only effect, or effect the other way, or a change in a side signal; the % refers to the signal ratio
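Modulation of forskolin-driven signalling is measured in CHO cells carrying a CRE-controlled beta-lactamase reporter. Cells are stimulated with EC10 NKH 477 in the presence of titrated compound for 3 h at 37 °C, then loaded with CCF4 for 2 h at room temperature.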
Of the large screens only hits and unclear results are named; the others gave an inactive call; ! = not confirmed by another sample. Unless noted, calls follow the shape of the dose curve; as a rule, active = well fitted curve in the direction sought with a large enough effect; inconclusive = small, poorly fitted or top-dose-only effect, or another doubt; inactive = no such curve, though single readings can be large; an effect the other way counts as inactive or inconclusive.

CCOC(=O)c1c(NC(=O)c2nn(CC)cc2Br)c(C#N)nn1-c1ccccc1	IkB sig inh inconclusive, CRE Fsk mod 7.9µM
CCC[C@@H]1O[C@@H]2C[C@@H]3[C@@H]4CCC5=CC(=O)C=C[C@@]5(C)[C@H]4[C@H](O)C[C@@]3(C)[C@@]2(C(=O)CO)O1	IkB sig inh inconclusive (no result: Imprint erasure)
N#Cc1cc2c(=O)n3ccccc3nc2n(Cc2cccnc2)c1=O	CRE Fsk mod 1µM
Cc1ccc(CNC(=O)CCC(=O)N2CC3CCCN3c3ccccc32)cc1 (centres undefined)	IkB sig inh inconclusive (no result: GFP derepression, HBB splicing, CRE Fsk mod)
COc1cc(C2C(=O)N(C3CCCCCC3)CC(=O)N2CCC2=CCCCC2)ccc1OC(C)C (centres undefined)	IkB sig inh inconclusive (no result: GFP derepression, HBB splicing, CRE Fsk mod)
Cc1cc(NC(=O)CSc2nc(-c3ccco3)cc(C(F)(F)F)n2)no1	CRE Fsk mod 4µM
CCOc1ccc(C(=O)c2oc3ccccc3c2NC(=O)Cc2coc3ccc(CC)cc23)cc1	none (no result: GFP derepression, HBB splicing, CRE Fsk mod)
Cc1cccc(Cc2c(C)nc3nc(SCc4ccccc4C)nn3c2C)c1	none (no result: GFP derepression, HBB splicing, CRE Fsk mod)
Cc1cc(C)cc(N(CCC#N)C(=O)CSc2nc3nc(C)cc(C)n3n2)c1	CRE Fsk mod 6.3µM
Cc1ccccc1NC(=O)CCn1nc(-c2ccccc2)c2ccccc2c1=O	none (no result: GFP derepression, HBB splicing, CRE Fsk mod)
COc1cc(=O)n(C)c2c(OC[C@@H](O)C(C)(C)O)cccc12	CRE Fsk mod 25µM!
COc1ccc(-c2nnc(SCC(=O)Nc3ncc(C)s3)n2-c2ccccc2)cc1OC	CRE Fsk mod 5µM
Cc1nc(SCC(=O)NCc2ccco2)c2oc3ccccc3c2n1	CRE Fsk mod inconclusive
Cc1nc(SCC(=O)Nc2ccc(F)cc2)c2oc3ccccc3c2n1	CRE Fsk mod 0.63µM
COc1ccc(C2CC(=O)Nc3c2c(C)nn3-c2nncc(-c3ccc(C)cc3)n2)c(OC)c1OC (centres undefined)	none (no result: GFP derepression, HBB splicing, CRE Fsk mod)
CN(C)c1ncc2nc(CCc3ccccc3)c(=O)n(CCC#N)c2n1	Imprint erasure inconclusive, CRE Fsk mod 4µM
O=C(COc1ccc(Cl)cc1)NCC(c1ccco1)S(=O)(=O)c1ccc(Cl)cc1 (centres undefined)	IkB sig inh inconclusive (no result: GFP derepression, HBB splicing, CRE Fsk mod)
COc1ncc2nc(CCc3ccccc3)c(=O)n(CCC#N)c2n1	CRE Fsk mod inconclusive (no result: Imprint erasure)
CC(=O)Cc1nsc(NC(=O)c2ccc(-c3cc(C(F)(F)F)ccc3Cl)o2)n1	CRE Fsk mod 0.63µM
Cc1ccc(CN2CCCn3nc(C(=O)NCc4ccc(OC(C)C)cc4)cc3C2=O)cc1	IkB sig inh inconclusive (no result: GFP derepression, HBB splicing, CRE Fsk mod)
Cc1cccn2c(=O)c3cc(C#N)c(=N)n(Cc4cccnc4)c3nc12	none
COc1cccc(N2C(=O)CSC23C(=O)N(CC(=O)Nc2cccc(Cl)c2)c2ccccc23)c1 (centres undefined)	none (no result: GFP derepression, HBB splicing, CRE Fsk mod)
Cc1ccc(NC(=O)CSc2nc3nccnc3c(=O)n2CCc2c[nH]c3ccccc23)cc1	none (no result: GFP derepression, HBB splicing, CRE Fsk mod)
CCOC(=O)c1ccc(NC(=O)c2nn(CC)cc2Br)cc1	none
COc1cc(C(=O)N2CCN(c3cccc(C)c3C)CC2)cc(OC)c1OC	IkB sig inh inconclusive, CRE Fsk mod 10µM (no result: GFP derepression)
CCCCCCCC/C=C\CCCCCCCC(=O)N(CCO)CCO	CRE Fsk mod 10µM (no result: GFP derepression)
COc1cccc(-c2nn(C)c3sc(C(=O)NCc4ccc(OC)cc4OC)cc23)c1	IkB sig inh inconclusive (no result: GFP derepression, HBB splicing, CRE Fsk mod)
Cc1cccn2c(=O)c3cc(C#N)c(=O)n(Cc4cccnc4)c3nc12	CRE Fsk mod 6.3µM
COc1ccc(NCc2cc3cc4c(cc3n(CC(=O)Nc3ccc(F)cc3)c2=O)OCCO4)cc1	IkB sig inh inconclusive (no result: GFP derepression, HBB splicing, CRE Fsk mod)
Cc1ccc2oc(NC(=O)N3CCOCC3)cc(=O)c2c1	IkB sig inh inconclusive, CRE Fsk mod 0.32µM
N#Cc1cc2c(=O)n3ccccc3nc2n(CCN2CCOCC2)c1=O	CRE Fsk mod inconclusive
c1ccc2[nH]c(CSc3nnc(-c4ccncc4)o3)nc2c1	CRE Fsk mod 4µM
Cc1ccc2nc3c(cc(C#N)c(=O)n3CC3CCCO3)c(=O)n2c1 (centres undefined)	CRE Fsk mod 1.3µM
Cc1nc2cnc(N(C)C)nc2n(CCc2ccccc2)c1=O	CRE Fsk mod 7.9µM
CCn1cc(C(=O)N(C)c2ccc(C(C)C)cc2)c2cc(OC)c(OC)cc2c1=O	IkB sig inh inconclusive (no result: GFP derepression, HBB splicing, CRE Fsk mod)
CCOC(=O)c1nn(-c2ccccc2)c(C#N)c1NC(=O)c1nn(CC)cc1Br	CRE Fsk mod 1.6µM
CCOc1ccc(/C=C/c2nc(C#N)c(N3CCN(CC)CC3)o2)cc1	none (no result: GFP derepression, HBB splicing, CRE Fsk mod)

Assay outcomes as filed in PubChem BioAssay.
